TbPYK inhibitor: blocks Trypanosoma brucei pyruvate kinase; Potency, µM (doses to about 76.8 µM), actives largely listed as inhibitors; 410,000 compounds, 0.12% hits; TbPYK enzyme, Kinase-Glo Plus ATP luminescence, 45 min; Q57TT1; also: nearly all actives have a fitted effect of over 50% in size
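Enzyme and substrate buffer are dispensed first and compound is pin-transferred. ADP at 130 uM final then starts the reaction, which runs 45 min at room temperature. Detection reagent is added for 10 min before luminescence is imaged.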
Giardia FBPA inh-1: Giardia lamblia aldolase inhibition; A8B2U2; purified Giardia FBPA; Potency, µM (titrated, usually from 59.6 µM), actives largely listed as inhibitors; 290,000 compounds, 0.71% hits; AID 2451; also: nearly all actives have a fitted effect of over 55% in size
Target sequence (A8B2U2 whole entry, looked up): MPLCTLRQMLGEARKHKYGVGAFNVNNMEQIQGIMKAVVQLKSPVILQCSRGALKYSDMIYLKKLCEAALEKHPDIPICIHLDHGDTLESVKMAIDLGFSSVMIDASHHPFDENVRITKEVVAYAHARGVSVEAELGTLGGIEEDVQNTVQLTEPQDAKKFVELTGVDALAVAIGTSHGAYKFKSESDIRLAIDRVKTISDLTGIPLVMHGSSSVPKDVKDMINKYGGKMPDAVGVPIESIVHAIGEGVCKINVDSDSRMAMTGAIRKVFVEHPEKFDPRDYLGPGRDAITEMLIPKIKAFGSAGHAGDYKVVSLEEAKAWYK
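40 nM FBPA preincubated 10 min at RT with compound (up to 57.5 uM final), then substrate plus GAPDH/TPI/NAD/arsenate coupling and diaphorase/resazurin added. Fluorescence read after 20 min at RT, 525/598 nm.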
RE007 growth inh: less growth of the S. pombe RE007 Vpr strain | S. pombe RE007 Vpr strain, BacTiter-Glo ATP luminescence, 24 h | Potency, µM (top dose mostly 92.2 µM), usual class: inhibitors | 360,000 compounds, 0.21% hits | AID 651644; active = well fitted falling curve with a large enough effect; inconclusive = small, poorly fitted or top-dose-only effect; inactive = no such curve, though single readings can be large or run the other way; also: nearly all actives have a fitted effect of over 50% in size
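Fission yeast RE007 carrying one integrated HIV-1 vpr copy, seeded at OD 0.01 in PMG+AL medium with 23 nL pinned compound. Grown 24 h at 30 degrees; viability read by BacTiter-Glo luminescence after 5 min.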
LmPK inhibitor: LmPK (Leishmania mexicana) enzyme inhibition. Potency, µM (series often up to 57.5 µM), actives largely listed as inhibitors. purified LmPK, Kinase-Glo ATP luminescence, 1 h. 290,000 compounds, 0.37% hits
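Kinase-Glo luminescence read after 1 h RT reaction of 0.1 nM LmPK with 0.5 mM PEP and 0.1 mM ADP. Activity scaled between uninhibited and enzyme-free controls.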
Giardia growth: inhibitors of Giardia lamblia growth | 1,500 compounds, 5% hits | Giardia lamblia trophozoite growth inhibition | Potency, µM (doses to about 57.5 µM), most hits filed as inhibitors | shares compounds with Giardia FBPA inh-1;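 also: trophozoites exposed to compound for 48 h at 37 °C; nearly all actives have a fitted effect of over 70% in size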
Mammal cell tox: counter-screen for Giardia aldolase inhibitors: mammalian cell toxicity; shares compounds with Giardia FBPA inh-1; mammalian cell viability counter-screen, qHTS; Potency, µM (highest dose often 57.5 µM), actives largely listed as inhibitors; 1,500 compounds, 4% hits; AID 2786;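 also: Chinese hamster ovary cells used as mammalian cytotoxicity surrogate; viability measured as cellular ATP by luminescence; compound exposure lasted 48 h before reading; nearly all actives have a fitted effect of over 60% in size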
Giardia FBPA inh-2: confirmation of Giardia fructose-bisphosphate aldolase inhibitors; shares compounds with Giardia FBPA inh-1; purified Giardia aldolase enzyme activity, qHTS; Potency, µM (doses to about 57.5 µM), most hits filed as inhibitors; 1,500 compounds, 5% hits; also: nearly all actives have a fitted effect of over 45% in size
Rabbit FBPA inh: rabbit FBP aldolase inhibition by Giardia aldolase hits; shares compounds with Giardia FBPA inh-1; Rabbit muscle FBPA enzyme inhibition, selectivity counter-screen; Potency, µM (highest dose often 57.5 µM), usual class: inhibitors; 1,500 compounds, 4% hits; also: nearly all actives have a fitted effect of over 60% in size
GAPDH coupling: counter-screen for Giardia aldolase inhibitors: GAPDH coupling enzyme | shares compounds with Giardia FBPA inh-1 | GAPDH coupling enzyme counterscreen, biochemical, qHTS | Potency, µM (top dose mostly 57.5 µM), most hits filed as inhibitors | 1,500 compounds, 6% hits; also: nearly all actives have a fitted effect of over 55% in size
Large screens that a line does not name were inactive (follow-up assays come after a bar, where shown); [ ] = another dose, or the depositor's remark. Most compounds without a hit are left out; they make up all but 0.95% or so of the library. Unless noted, calls follow the shape of the dose curve; as a rule, active = well fitted curve in the direction sought with a large enough effect; inconclusive = small, poorly fitted or top-dose-only effect, or another doubt; inactive = no such curve, though single readings can be large; an effect the other way counts as inactive or inconclusive.

CN(CC(=O)Nc1ccccc1Br)Cc1nc2ccccc2c(=O)[nH]1	Giardia FBPA inh-1 20µM | Giardia growth inactive[10.4 µM] | Mammal cell tox inactive | Giardia FBPA inh-2 inactive | Rabbit FBPA inh inactive | GAPDH coupling inconclusive
Cc1cc(SCNC(=O)c2ccccc2)ncn1	Giardia FBPA inh-1 14.1µM | Giardia growth inconclusive | Mammal cell tox inactive | Giardia FBPA inh-2 inactive | Rabbit FBPA inh inactive | GAPDH coupling inactive
COc1ccc(Oc2ncc3nc(-c4cccc(C#N)c4)c(=O)n(Cc4cccc(OC)c4)c3n2)cc1	none (no result: TbPYK inhibitor, RE007 growth inh, LmPK inhibitor)
COc1ccccc1OCc1nn[nH]n1	Giardia FBPA inh-1 31.6µM | Giardia growth inconclusive | Mammal cell tox inactive | Giardia FBPA inh-2 inactive | Rabbit FBPA inh inactive | GAPDH coupling inactive
Oc1c(/C=N/c2ncn[nH]2)ccc2ccccc12	Giardia FBPA inh-1 8.9µM | Giardia growth inactive | Mammal cell tox inactive | Giardia FBPA inh-2 8.9µM | Rabbit FBPA inh 40µM | GAPDH coupling inconclusive
COCC(=O)OC/C(O)=C(\C#N)c1nc2ccccc2[nH]1	Giardia FBPA inh-1 15.8µM | Giardia growth inactive[10.4 µM] | Mammal cell tox inconclusive | Giardia FBPA inh-2 inactive | Rabbit FBPA inh inactive | GAPDH coupling inactive
CCOc1cc(/C=N/NC(N)=O)ccc1OC(=O)c1ccc(C)cc1	none (no result: TbPYK inhibitor, RE007 growth inh)
OCCN(CCO)c1ccc2ccccc2c1	Giardia FBPA inh-1 16µM | Giardia growth inactive[10.4 µM] | Mammal cell tox inactive | Giardia FBPA inh-2 4µM | Rabbit FBPA inh inconclusive | GAPDH coupling inactive
CC(C(=O)Nc1ccccc1F)N1CCN(C)CC1 (stereo unspecified)	Giardia FBPA inh-1 16µM (no result: TbPYK inhibitor, RE007 growth inh) | Giardia growth inactive | Mammal cell tox inactive | Giardia FBPA inh-2 inactive | Rabbit FBPA inh inactive | GAPDH coupling inactive
Cc1oc(C)c2c(=O)ccc3c(c12)OC(N)=C(C#N)C3c1ccccc1Cl (stereo unspecified)	Giardia FBPA inh-1 11.2µM | Giardia growth inactive | Mammal cell tox inactive | Giardia FBPA inh-2 inactive | Rabbit FBPA inh inactive | GAPDH coupling inactive
NC(=O)C(=O)NN=C1C2CC3CC(C2)CC1C3	none
O=c1[nH]cc(I)cc1I	Giardia FBPA inh-1 10µM (no result: RE007 growth inh) | Giardia growth inactive | Mammal cell tox inactive | Giardia FBPA inh-2 inactive | Rabbit FBPA inh inactive | GAPDH coupling inactive
Fc1ccc(C2=CC(c3ccc(F)cc3)n3c(nc4ccccc43)N2)cc1 (stereo unspecified)	none (no result: Giardia FBPA inh-1, RE007 growth inh, LmPK inhibitor)
O=C(CCCCn1cnc2c(=S)nc[nH]c21)Nc1ccc(C(=O)O)cc1	TbPYK inhibitor inconclusive (no result: Giardia FBPA inh-1, LmPK inhibitor)
O=c1c(CCc2ccccc2)nc2cnc(N3CCNCC3)nc2n1CCc1ccccc1	none (no result: RE007 growth inh, LmPK inhibitor)
C(=N\Nc1nncc2ccccc12)/c1ccccn1	RE007 growth inh inconclusive, LmPK inhibitor inconclusive
O=C1C=CC(=O)c2c(O)c(CO)c(CO)c(O)c21	TbPYK inhibitor inconclusive (no result: Giardia FBPA inh-1, LmPK inhibitor)
COc1cccc2nc(-c3cccs3)nc(NN3C(=O)C=C(C)C3=O)c12	none (no result: TbPYK inhibitor, RE007 growth inh, LmPK inhibitor)
O=C(N/N=C1/C[C@@H](O)[C@@H](O)[C@@H]2[C@@H]3C(=O)N(Cc4ccccc4)C(=O)[C@H]3CC[C@@H]12)OCc1ccccc1	none (no result: TbPYK inhibitor, RE007 growth inh, LmPK inhibitor)
Cc1c(N2C(=O)/C(=C3\C(=O)N(CC(=O)O)c4ccccc43)SC2=S)c(=O)n(-c2ccccc2)n1C	Giardia FBPA inh-1 10µM | Giardia growth inactive | Mammal cell tox inactive | Giardia FBPA inh-2 inconclusive | Rabbit FBPA inh inactive | GAPDH coupling inconclusive
O=C(Nc1ccccc1)Oc1ccc[nH]c1=O	Giardia FBPA inh-1 1.4µM | Giardia growth inactive | Mammal cell tox inconclusive | Giardia FBPA inh-2 0.23µM | Rabbit FBPA inh 0.73µM | GAPDH coupling 2.6µM
CN(C)/C=N/c1nc(Sc2ccc(C(F)(F)F)cc2[N+](=O)[O-])n[nH]1	none
CCc1ccc(-n2c(=O)c3c4c(sc3n(CC(=O)c3ccc(F)cc3)c2=O)CCC4)cc1	none (no result: Giardia FBPA inh-1, RE007 growth inh, LmPK inhibitor)
CCc1nnc(N/N=C\c2ccc(OC(C)=O)c(OC)c2)n1N	Giardia FBPA inh-1 15.8µM | Giardia growth inactive | Mammal cell tox inactive | Giardia FBPA inh-2 3.66µM | Rabbit FBPA inh 5.17µM | GAPDH coupling 5.8µM

Source: PubChem
